# Dicer processing = blocks human Dicer maturation of pre-miR-21. Q9UPY3. cat-ELCCA pre-miR-21 Dicer processing, chemiluminescence; active compounds read high. 6% of 47,000 active. z-score at 25 µM. AID 1347074; in the data active = z-score above about 3, passing the limit was not always enough;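 note: plate controls were vehicle for no effect and no enzyme for full effect; higher signal means more uncleaved substrate so more Dicer inhibition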
# An asterisk follows results filed as active. Many of the other results were omitted from the sample, so hits are more common in it than they were.
SMILES,Dicer processing
Clc1ccc(-c2csc(-c3cccnc3)n2)cc1,-0.69
Cc1cc(C)c2c(n1)sc1c(N3CCN(c4ccccc4)CC3)ncnc12,1.39
C[C@H](c1ccc(F)cc1CCCC(=O)O)N(c1cc(F)ccc1F)S(=O)(=O)c1ccc(Cl)cc1,-0.8
O=C(CCC(C(=O)O)N1C(=O)c2ccccc2C1=O)Nc1ccc2c(c1)COCO2 (centres undefined),-1.8
CCCCn1c2ccccc2c2nc3cc(OC)c(OC)cc3nc21,1.03
CC/C(=N\NS(=O)(=O)c1ccc(C)cc1)c1ccco1,-3.11
CCn1c(=O)c(-c2nc3ccccc3c(=O)[nH]2)c(O)c2ccccc21,0.33
O=C1Cc2ccccc2C(c2ccccc2)N1 (centres undefined),0.47
CN(C)c1ccc(/C=C/c2nc3n(n2)C=COc2ccccc2-3)cc1,6.06*
CCOC(=O)c1c(C)oc2cc(Br)c(OCC(=O)OCc3ccccc3)cc12,-0.17
O=C1c2oc3ccccc3c(=O)c2C(c2cccc(O)c2)N1c1nncs1 (centres undefined),-0.01
NC(=O)C1=CN(Cc2ccccc2)CCC1C(F)(F)F (centres undefined),-0.8
Cc1nn(-c2ccccc2)c2c1C(c1cccnc1)C(C#N)=C(N)O2 (centres undefined),-4.83
O=C(CC1SCCNC1=O)Nc1ccc2c(c1)OCO2 (centres undefined),-0.95
O=c1oc(-c2ccco2)nc2c1cnn2-c1ccccc1,0.11
CN(C)C(=O)c1c(NC(=O)c2ccccc2)sc2c1CCCC2,-0.15
CC1(C)CC(=O)C2=C(C1)N=C1c3ccccc3C(=O)C1C2c1cccc(F)c1 (centres undefined),-0.56
CCOC(=O)c1ccc(N)cc1,0.55
CC(O)CNC(=O)C(=O)NCC1CCCO1 (centres undefined),1.2
CC1=C(C#N)C(c2ccc(F)cc2)C2=C(CC(c3ccccc3)CC2=O)N1 (centres undefined),1.12
O=C(Nc1nc2c(Br)cc(Br)cc2c(=O)s1)c1ccco1,1.59
Cc1cc(C)c(S(=O)(=O)N2CCN(Cc3ccc4c(c3)OCO4)CC2)cc1C,5.25
c1ccc(-c2nnc3sc(-c4cccs4)nn23)cc1,-0.93
CCOC(=O)c1sc2nnc(-c3ccccc3)c(-c3ccccc3)c2c1N,1.71
O=C1CCC(=O)N1c1nc2n(n1)C(c1ccccc1)C=C(c1ccccc1)N2 (centres undefined),2.54
SMILES,Dicer processing
COCCOC(=O)C1=C(C)N=C2SCCC(=O)N2C1c1ccc(OC)cc1 (centres undefined),-0.18
Cn1cc(/C(N)=N/O)c(=O)n(Cc2ccccc2)c1=O,7.02*
Oc1ccccc1-c1nc(/C=C/c2ccccc2)no1,1.18
Cc1ccc(/C(O)=C2/C(=O)C(=O)N(CCCN3CCOCC3)C23C(=O)N(C)c2ccccc23)cc1F (centres undefined),-3.86
O=[N+]([O-])c1c(Sc2cccs2)ncnc1Sc1cccs1,-7.13
Nc1ccc(CCc2nc3ccccc3o2)cc1,6.61*
COc1ccc(Br)c(OC)c1C(=O)NC(=O)Nc1c(Cl)cc([N+](=O)[O-])cc1Cl,0.14
FC(F)(F)C1=CC(c2ccc(Br)cc2)=NCCN1,3.57*
Nc1ncnc2c1nc(N/N=C/c1ccc3ccccc3n1)n2[C@H]1O[C@@H](CO)[C@H](O)[C@@H]1O,29.5
CCSC1=C(C#N)C(c2ccc(O)cc2)CC(=O)N1 (centres undefined),1.08
Cc1ccc(-c2c3c(=O)n(C)c(=O)n(C)c3cn2C)cc1,0.83
CCc1cc2c(NC(CCSC)C(=O)O)ncnc2s1 (centres undefined),2.06
Cc1ccc(C(=O)CC2(O)C(=O)N(Cc3ccccc3C)c3ccc(Cl)cc32)o1 (centres undefined),1.31
O=S1(=O)N=C(Nc2ccc(S(=O)(=O)N3CCCCC3)cc2)c2ccccc21,1.43
Cc1n[nH]c(C)c1Sc1nnnn1-c1ccccc1,-1.73
COc1cccc(C2Nc3c(C)cc(C)cc3-c3cc(C)nn32)c1OC (centres undefined),4.86*
CN1C=NC(O)(c2ccccc2)c2cc(Cl)ccc21 (centres undefined),-0.74
CCOC(=O)C1=C(C)Nc2nnnn2C1c1cc(Br)ccc1OC (centres undefined),47.5*
O=C(Nc1ccc(Cl)cc1)c1cc2n(n1)C(C(F)(F)F)CC(c1ccco1)N2 (centres undefined),1.38
CCOCCOC(=O)C1=C(C)NC2=C(C(=O)CC(C)(C)C2)C1c1ccc(CC)cc1 (centres undefined),-0.52
CCOC(=O)c1cc(-c2ccccc2)n(-c2ccc(N)cc2)c1C,0.71
CC1=CC(C)C2(CO)COC(c3ccc(O)cc3)C1C2C (centres undefined),3.85*
COC(=O)C(C)Oc1ccc2c(=O)c(Oc3ccccc3Cl)coc2c1 (centres undefined),-0.38
O=C1C2ON(c3ccccc3)C(c3ccco3)C2C(=O)N1Cc1ccccc1 (centres undefined),4.11*
CC(C)(C)NC(=O)c1cccc2c1-c1ccccc1C2=O,-0.56
SMILES,Dicer processing
O=C(O)c1ccccc1SC(C(=O)O)c1ccccc1 (centres undefined),0.18
O=C(Nc1nc2c(-c3ccccc3)c(C(F)(F)F)sc2s1)c1ccc(Cl)cc1,0.43
Cc1ccc(NC(=S)N(CCC#N)CCc2ccccn2)cc1,-1.01
O/N=C/c1ccc(-c2ccc(F)cc2F)o1,0.66
COc1cccc(-c2nnc(SCc3ccc(C)cc3)o2)c1,-2.03
COc1ccc2cccc3c2c1C=CC3=O,4.22*
Nc1ccc(-c2nnc(Nc3ccccc3C(F)(F)F)s2)cc1,3.6*
C/C(=N\NC1=NCCN1)c1ccc(Br)cc1,-0.75
CCSCCOC(=O)C1=C(C)NC2=C(C(=O)CCC2)C1c1cccc(Oc2ccccc2)c1 (centres undefined),6.02*
Cc1ccc(S(=O)(=O)NCC(O)c2ccccc2)cc1 (centres undefined),0.69
O=C(Nc1cccnc1)c1cc2c(ccc3ccccc32)o1,-0.39
c1ccc(Nc2nc(-c3ccccc3)nc3ccccc23)cc1,0.12
FC(F)(F)c1cc(Nc2nc3ccccc3s2)cc(C(F)(F)F)c1,0.56
O=C1c2ccccc2C(=O)N1CN1CCN(C(c2ccccc2)c2ccccc2)CC1,0.49
CNC(=S)NNC(=O)c1sc2nc(C)cc(C)c2c1N,4.62*
Cc1cc(C(=O)NNS(C)(=O)=O)nn1C(C)(C)C,0.01
O=c1oc2c(Cl)cc(NS(=O)(=O)c3ccccc3)cc2s1,11.3*
CC(C)(C)c1ccc(-c2nc3ccccc3c(=O)o2)cc1,1.38
CC(=O)[C@H]1CC[C@H]2[C@@H]3CCC4=CC(=O)CC[C@]4(C)[C@H]3CC[C@]12C,1.4
Cc1cc(F)ccc1S(=O)(=O)Nc1ccc2oc3c(c2c1)CC(C)CC3 (centres undefined),6.57*
O=C(c1ccco1)c1coc2ccc(O)cc12,5.53*
Cc1c(C#N)c(N)c(C(=O)c2ccccc2)n1-c1ccccc1,2.84

# Source: PubChem (Center for Chemical Genomics, University of Michigan)
